Sampled rows, rich in hits. Any-hit rate of the full collection: about 21%.
NS1 function inh – qHTS Assay for Inhibitors of Influenza NS1 Protein Function. AID 2326, 2010. 270,000 compounds, 0.4% hits. Potency, µM (highest dose often 46.1 µM), inactives show at the top dose activity, positive = more growth; calls by dose curve; note: potency is the fitted concentration of half-maximal effect; actives are rising curves; nearly all actives have a fitted effect of over 50% in size
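Read-out: OD600 growth recovery of NS1-expressing budding yeast. Cells grown overnight at 30C in -URA glucose medium, washed, resuspended and diluted 1:100 in 2% galactose assay medium, pH 6.0. Same strain lacking NS1 served as positive control.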
Shiga toxin inh – A qHTS for Small Molecule Inhibitors of Shiga Toxin; inhibition, % at 38.7 µM; 290,000 compounds, 9.2% hits; AID 2315, 2010; Vero cells, Shiga toxin protein synthesis inhibition reporter; in the data active = inhibition mostly above about 28%, no sharp cut-off; inactive = mostly below about 43%; note: 0% is about no effect
Pf growth 96h – Primary qHTS for delayed death inhibitors of the malarial parasite plastid, 96 hour incubation | P. falciparum luciferase reporter growth, 96 h | Potency, µM (top dose mostly 28.7 µM), for the others: top-dose activity change, negative = inhibition, hits mostly inhibitors | 320,000 compounds, 6.9% hits | AID 504834, 2011; note: potency is the fitted concentration of half-maximal effect; % is set by controls: 0 for no effect and ±100 for the full control effect
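Plates of compound plus infected erythrocytes (2% hematocrit, 0.05% parasitemia final) incubate 96 hours, 37 C, 5% CO2. Detection reagent added; reduced luminescence from the parasites' luciferase reporter flags inhibition.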
Pf growth 48h – Primary qHTS for delayed death inhibitors of the malarial parasite plastid, 48 hour incubation | P. falciparum luciferase growth in erythrocytes, 48 h | Potency, µM (highest dose often 28.7 µM), for inactives: top-dose activity change, negative = inhibition, hits mostly inhibitors | 310,000 compounds, 5.9% hits; note: potency is the fitted concentration of half-maximal effect; % is set by controls: 0 for no effect and ±100 for the full control effect
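Growth was read as firefly luciferase luminescence after a 48 h, 37 C, 5% CO2 exposure of compounds to reporter-bearing P. falciparum cultures (0.1% parasitemia, 2% hematocrit final) in Albumax-supplemented RPMI 1640.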
Sm TGR block – qHTS Assay for the Inhibitors of Schistosoma Mansoni Peroxiredoxins; Schistosoma mansoni thioredoxin glutathione reductase (TGR), Q962Y6; purified TGR, DTNB reduction, TNB absorbance 405 nm; Potency, µM (titrated, usually from 114 µM), for the others: at the highest dose activity change, negative = inhibition, most hits filed as inhibitors; 360,000 compounds, 3% hits; AID 485364, 2010; note: potency is the fitted concentration of half-maximal effect; % is set by controls: 0 for no effect and ±100 for the full control effect; nearly all actives have a fitted effect of over 60% in size
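First, TGR (20 nM dispensed) and NADPH were mixed with compound. Second, a 15 min room-temperature incubation followed. Third, further NADPH and then DTNB were added to start the reaction. Finally, TNB absorbance was monitored kinetically.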
CHX counter – Cycloheximide Counterscreen for Small Molecule Inhibitors of Shiga Toxin; max response, %; AID 2314, 2010; 300,000 compounds, 12% hits; cell reporter, cycloheximide protein synthesis inhibition counterscreen; in the data active = max response mostly above about 13%, no sharp cut-off; inactive = mostly below about 14%; note: read at 38.3 µM for the half of the compounds with a filed dose; 0% is about no effect
* marks the source's active call; other numbers are inactive results; i = inactive; ? = inconclusive; · = no result shown; [ ] = another dose, or the depositor's remark. Unless noted, calls come from the whole dose curve; as a rule, active = well fitted curve in the direction sought with a large enough effect; inconclusive = small, poorly fitted or top-dose-only effect, or another doubt; inactive = no such curve, though single readings can be large; an effect the other way counts as inactive or inconclusive.

SMILES | NS1 function inh | Shiga toxin inh | Pf growth 96h | Pf growth 48h | Sm TGR block | CHX counter
COc1cc2cc(CN(CCO)S(=O)(=O)c3ccccc3Cl)c(=O)[nH]c2cc1OC | -14% | -21 | -4% | ? | -1% | -10
COc1cccc(C(c2sc3nc(-c4ccco4)nn3c2O)N2CCC(O)CC2)c1 (stereo unspecified) | · | · | · | · | 2% | ·
COc1ccc(-n2nc(C(=O)NCC(=O)N3CCN(c4cccc(Cl)c4)CC3)c3ccccc3c2=O)c(OC)c1 | 27% | 19 | 9% | ? | 12% | 1
Cc1ccc(OCCn2cnc3ccccc3c2=O)c([N+](=O)[O-])c1 | 10% | 52* | ? | 100% | 5% | 50*
CC1=C(C(=O)OC(C)C)C(C)NC(=O)N1 (stereo unspecified) | 0% | 1 | 9.3µM* | 0% | -1% | 2
CN(Cc1ccccc1)CC(O)COc1ccc(CNCc2cccnc2)cc1 (stereo unspecified) | 1% | -6 | 8.3µM* | 9.3µM* | -21% | -1
Cc1ccc(C(=O)c2oc3ccccc3c2NC(=O)COc2ccc(C(C)(C)C)cc2)cc1 | · | · | · | · | 5% | ·
O=C(N/N=C/c1ccc(Cl)cc1Cl)c1cccc(F)c1 | -7% | 137* | 192% | 172% | -13% | 33*
COc1cccc(C(C(=O)NC2CCCC2)N(C(=O)c2csnn2)C2CC2)c1 (stereo unspecified) | -9% | -5 | 24% | 28% | 0% | -3
C=CCNC(=S)Nc1ccc2nsnc2c1 | 7% | 11 | ? | 18% | ? | 0
CCOc1c(CNc2nnnn2C)cccc1OC | 3% | -5 | -33%[5.75 µM] | -2% | -4% | -2
O=C1C(Cl)=C(N2CCCCCC2)C(=O)N1c1ccc(Cl)cc1 | -8% | 18 | 142% | ? | -19% | 12*
CCCCCC(=O)Nc1ccc(C(=O)COC(=O)c2ccccn2)cc1 | · | · | 67% | 28% | 4% | ·
O=C(NC1CC1)[C@@H]1CSC2c3ccccc3C(=O)N21 (stereo partly specified) | 14% | -2 | 3% | 19% | -23% | -3
CN=C1SC(CC(=O)Nc2ccccc2F)C(=O)N1C (stereo unspecified) | -10% | 7 | 10% | 16% | 1% | 2
CCOC(=O)C1CCN(c2ncnc3c2c(-c2ccccc2)cn3-c2ccc(C)c(Cl)c2)CC1 | · | · | · | · | 7% | ·
COc1ccc(/C(N)=N/OC(=O)c2cc(-c3ccccc3)nc3ccccc23)cc1 | 1% | -24 | 98% | 33% | -1% | 0
CCC(C)N1C(=O)N(c2cccc(Cl)c2)C(C)(O)CC1(C)C (stereo unspecified) | -3% | 19 | -14% | -17% | -6% | -6
O=C(CCCNC(=O)c1ccc(Cl)cc1)Nc1ncccc1O | 8% | 4 | 8.3µM* | ? | 1% | -2
CCOC(=O)c1c(-c2ccc(C)cc2)csc1NC(=O)CCN1CC(C)OC(C)C1 (stereo unspecified) | -26% | -9 | ? | ? | -9% | 0
Nc1ccc(Br)c2cccnc12 | -7% | 13 | 27% | 13% | 50µM* | 8
CCCNS(=O)(=O)c1ccc(OCC(=O)Nc2ccccc2F)cc1 | -5% | 11 | -4% | 2% | -1% | 13
COC(=O)c1ccc(CN2C(=O)NC3(CCC(C)CC3)C2=O)cc1 (stereo unspecified) | · | 120* | -1% | -4% | -5% | 53*
CCOc1ccccc1Oc1c(C)oc2cc(OC(=O)c3ccco3)ccc2c1=O | -12% | -15 | 44% | 30% | 35µM* | -2
Cc1cc[n+]2cc(-c3cccc([N+](=O)[O-])c3)c(-c3cccc([N+](=O)[O-])c3)cc2c1 | 10% | 9 | 0.15µM* | 0.83µM* | -1% | -4
SMILES | NS1 function inh | Shiga toxin inh | Pf growth 96h | Pf growth 48h | Sm TGR block | CHX counter
O=C(CCc1nnc(C2(c3ccc(Cl)cc3)CCC2)o1)N1CCCC1 | 1% | 75* | 0% | 0% | -27% | 25*
CCOc1ccc(-c2cc(-c3nc(-c4cc(OC)c(OC)c(OC)c4)no3)[nH]n2)cc1Cl | · | · | · | · | 1% | ·
CCCn1c(=N)n(CC(O)COc2cccc(C)c2)c2ccccc21 (stereo unspecified) | 4% | -11 | 129% | 10µM* | -20% | -3
Cc1cccc(NC(=O)COC(=O)c2ccc(C)c(S(=O)(=O)N3CCCCC3)c2)c1 | · | · | -21% | -29% | -9% | ·
CCn1c(C)nc2cc(C(=O)N/N=C(\C)c3ccc(OC)cc3O)ccc21 | · | 3 | ? | ? | 7% | -2
COc1ccccc1Oc1ccc(S(=O)(=O)NCc2ccccn2)cc1 | -12% | 23 | 10µM* | 2% | -13% | 3
C/C(=N\NC(=O)c1cc(-c2ccc(C)s2)nc2ccccc12)c1cccnc1 | -13% | 22 | ? | -6% | 0% | 22*
O=C(N/N=C/c1ccc(OC(=O)c2ccccc2Cl)cc1)c1ccccn1 | -4% | 51* | ? | 94% | -23% | 49*
Cc1noc(C)c1COc1ccc(C(=O)NCCc2ccccn2)cc1 | · | -12 | -20% | -10% | 8% | 12
Cc1nn(CC(=O)NCCCN2CCC(N3CCCCC3)CC2)c(=O)c2cc(-c3ccccc3)nn12 | -3% | -6 | ? | ? | 0% | -3
O=C(COC(=O)c1ccncc1)Nc1cccc(Cl)c1 | 0% | -2 | 0% | -35% | 4% | 19
N#Cc1cc2c(nc1SCC(=O)N1CCCCC1)CCCC2 | -5% | 28 | 144% | 11% | 8% | 17*
Oc1cccc(Nc2nc(O)c(/C=C3\C=Nc4ccccc43)s2)c1 | 10% | 94* | -16% | 30% | -1% | 52*
NC(Cc1nc2ccccc2[nH]1)c1ccc(Cl)cc1 (stereo unspecified) | -4% | 81* | i | 7% | 3% | 45*
Oc1ccc(C[C@H]2CNCCN2CCc2cccc(F)c2)cc1 | · | · | ? | ? | 1% | ·
N#C/C(=C\c1ccc(O)cc1)C(=O)NCC1CCCO1 (stereo unspecified) | · | · | · | · | -3% | ·
Cc1ccc(C(=O)c2oc3ccccc3c2NC(=O)COc2ccccc2C)cc1 | · | · | · | · | 18% | ·
CC1(C)CC(=O)C2=C(C1)OC1=C(C(=O)CC(C)(C)C1)C2c1ccccc1 | 7% | -12 | ? | · | 0% | -5
CN1C(=O)/C(=C2\SC(N3CCCCCC3)=NC2=O)c2ccccc21 | -3% | 32 | 4.1µM* | · | 1% | 20*
CCOc1ccc(/C=N/Nc2cc(N3CCOCC3)nc(C)n2)c(O)c1 | -4% | -7 | 6.6µM* | -7% | 6% | -3
Cc1ccc(C(=O)Nc2nc(-c3ccccn3)cs2)o1 | -10% | 48* | 2.3µM* | 4.1µM* | -27% | 23*
CCOC(=O)c1cnc(NCc2ccc(Cl)cc2)c2ccccc12 | · | · | · | · | 1% | ·
Cc1cccnc1NC(=O)C(C)Oc1ccccc1 (stereo unspecified) | ? | 24 | -12% | 46% | 4% | 1
O=C(C1=C(c2ccccc2)C(=O)c2ccccc2C1=O)c1ccccc1 | -13% | 34 | 28% | 1.5µM* | 11% | 20
Oc1ccc(C[C@@H]2CNCCN2CCc2cccc3ccccc23)cc1 | · | · | ? | 13µM* | -13% | ·
Cc1ccc(/C=C/C(=O)N2CCC(Cc3ccccc3)CC2)cc1 | -44% | -4 | ? | -6% | -12% | 2

Source: PubChem BioAssay
